Data published in PubChem BioAssay (NCATS).
Records with an inconclusive call do not appear. The source made the active and inactive calls. Unless noted, the call rests on the fitted dose curve; in most records, active means well fitted curve in the direction sought with a large enough effect; inconclusive means small, poorly fitted or top-dose-only effect, or another doubt; inactive means no such curve, though single readings can be large; an effect the other way counts as inactive or inconclusive.

How the values were obtained:
[1] = target: Cytochrome P450 1A2 (Homo sapiens) (UniProt P05177); assay: p450-cyp1a2 (AID 410; calls by dose curve; further: potency means the concentration at half of the fitted maximal effect)
In short: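 Luminescent demethylation readout: Luciferin-ME (100uM, equal to Km) turned over by 20nM CYP1A2 for 60 min at room temperature after NADPH regeneration addition, following 10 min compound preincubation. Normalization used 57 uM furafylline as full inhibition.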

[2] = target: Glucocorticoid receptor (Homo sapiens) (UniProt P04150); assay: GR-GFP Redistribution (AID 450;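 active means compounds whose dose series gives a full or clear partial fitted curve of increased nuclear translocation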; further: potency means the concentration at half of the fitted maximal effect); conditions: U2OS GR-GFP nuclear translocation, laser cytometry, 2 h
[3] = target: Glucocorticoid receptor (Homo sapiens) (UniProt P04150); assay: GR-EFC Redistribution (AID 451; calls by dose curve; further: potency means the concentration at half of the fitted maximal effect); conditions: CHO-K1 GR-EFC translocation, beta-gal luminescence, 2 h
In short: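 CHO-K1 cells stably expressing nuclear-localized β-gal enzyme acceptor and GR fused C-terminally to the enzyme donor fragment; ligand-driven nuclear translocation restores β-gal by complementation. Compounds titrated up to 46 uM final, 2 h at 37 °C; luminescence read.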

[4] = target: Mitogen-activated protein kinase 10 (Mus musculus) (UniProt Q61831); assay: JNK3 AlphaScreen Assay (AID 530; active means well fitted curve in either direction with a large enough effect, not every such curve was filed as active;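 further: kinase came from lysate of stimulated human HepG2 cells; signal reports phosphorylation of biotinylated GST-cJun 1-79 at Ser73 with 10 µM ATP; series mostly up to about 57 µM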)
In short: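 Phosphorylation of biotinylated GST-cJun(1-79) at Ser73 is measured by AlphaScreen proximity luminescence. Enzyme is JNK3 in HepG2 lysates activated with interleukin-1beta and tumor necrosis factor alpha; ATP is 10 uM final.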

[5] = target: Cytochrome P450 2C9 (Homo sapiens) (UniProt P11712); assay: qHTS Assay for Inhibitors and Substrates of Cytochrome P450 2C9 (AID 883); further: potency means the concentration at half of the fitted maximal effect; nearly all actives have a fitted effect of over 60% in size
In short: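 A luminogenic readout tracked human CYP2C9 (10nM) converting deoxyluciferin (100uM, at KM) in 25mM KPO4 during 60 min at 37C with regenerated NADPH. Values normalized to 57uM sulphaphenazole as complete inhibition.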

[6] = target: Cytochrome P450 3A4 (Homo sapiens) (UniProt P08684); assay: qHTS Assay for Inhibitors and Substrates of Cytochrome P450 3A4 (AID 884); further: potency means the concentration at half of the fitted maximal effect; nearly all actives have a fitted effect of over 50% in size
In short: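 Luminescent readout of luciferin produced by CYP3A4 (20 nM) dealkylation of Luciferin-PPXE, 25 uM (its KM). NADPH-driven reaction ran 60 min at RT after 10 min compound preincubation; data scaled to 57 uM ketoconazole as 100% inhibition.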

[7] = target: Cytochrome P450 3A4 (Homo sapiens) (UniProt P08684); assay: qHTS Assay for Activators of Cytochrome P450 3A4 (AID 885); further: nearly all actives have a fitted effect of over 65% in size
In short: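 Human CYP3A4 dealkylates Luciferin-PPXE to luciferin, which luciferase detection converts to light. Substrate was at its KM (25uM), buffer 200mM KPO4, reaction 60 min at RT.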

[8] = target: Cytochrome P450 2D6 (Homo sapiens) (UniProt P10635); assay: qHTS Assay for Inhibitors and Substrates of Cytochrome P450 2D6 (AID 891); further: potency means the concentration at half of the fitted maximal effect; nearly all actives have a fitted effect of over 60% in size
In short: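 Luminescent read-out of luciferin formed by 5 nM human CYP2D6 demethylating 30 uM Luciferin-ME EGE (Km level) over 60 min at room temperature after NADPH regeneration addition. Data normalized to full inhibition by 1.43 uM quinidine.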

[9] = target: Cytochrome P450 2C19 (Homo sapiens) (UniProt P33261); assay: qHTS Assay for Inhibitors and Substrates of Cytochrome P450 2C19 (AID 899); further: potency means the concentration at half of the fitted maximal effect; nearly all actives have a fitted effect of over 60% in size
In short: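 NADPH-dependent conversion of Luciferin-H EGE (10uM, at KM) by 5nM enzyme in 50mM KPO4, 60 min at 37C following 10 min compound preincubation. Stopped with luciferin detection buffer; luminescence read after 20 min.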

[10] = target: DNA dC->dU-editing enzyme APOBEC-3G (Homo sapiens) (UniProt Q9HC16); assay: qHTS for inhibitors of Vif-A3G interactions: Validation (AID 588379)
In short: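 Yellow fluorescence (Ex 488, Em 500-530) of Vif-coexpressing HeLa A3G-eYFP cells, scanned by Acumen cytometer, reports blocked A3G degradation. Cells plated at 700/well overnight at 37 deg C before compound addition, then a further overnight compound incubation at 37 deg C.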

[11] = NCATS anti-infectives library activity on HEK293 viability as a counter-qHTS vs the C. elegans viability qHTS (AID 1745854)
In short: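 Cytotoxicity counter-screen to a worm viability qHTS: CellTiter-Glo luminescence read 10 min after reagent addition. Compounds (final up to 41.7 uM, a 1:5 dilution series) incubated 24 hr at 37C with 1,500 HEK293 cells per well; digitonin control.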

Measured: Potency

Chain of Glucocorticoid receptor (Homo sapiens) (P04150 whole entry, looked up, the tested form may be a part): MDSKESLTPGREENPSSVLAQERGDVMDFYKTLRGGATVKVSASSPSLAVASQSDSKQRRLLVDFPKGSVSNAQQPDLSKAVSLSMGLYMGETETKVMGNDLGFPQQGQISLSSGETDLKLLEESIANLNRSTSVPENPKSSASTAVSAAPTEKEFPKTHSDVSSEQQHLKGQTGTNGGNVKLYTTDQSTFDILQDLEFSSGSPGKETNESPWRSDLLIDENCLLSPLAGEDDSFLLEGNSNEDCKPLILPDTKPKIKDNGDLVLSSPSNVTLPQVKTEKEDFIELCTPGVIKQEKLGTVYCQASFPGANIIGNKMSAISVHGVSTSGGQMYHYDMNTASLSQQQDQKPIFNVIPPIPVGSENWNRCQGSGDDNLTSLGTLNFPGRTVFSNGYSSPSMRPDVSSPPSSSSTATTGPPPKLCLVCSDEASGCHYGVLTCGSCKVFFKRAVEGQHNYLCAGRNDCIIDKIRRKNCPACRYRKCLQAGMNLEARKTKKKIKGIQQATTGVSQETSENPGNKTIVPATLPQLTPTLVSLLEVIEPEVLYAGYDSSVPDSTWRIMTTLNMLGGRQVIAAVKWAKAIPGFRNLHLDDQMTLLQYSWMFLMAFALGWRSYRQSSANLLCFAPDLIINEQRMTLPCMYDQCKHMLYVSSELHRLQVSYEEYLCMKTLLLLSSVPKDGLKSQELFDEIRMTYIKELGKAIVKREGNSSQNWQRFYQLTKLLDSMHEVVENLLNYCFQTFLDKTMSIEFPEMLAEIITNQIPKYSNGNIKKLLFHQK
Chain of Cytochrome P450 3A4 (Homo sapiens) (P08684 whole entry, looked up): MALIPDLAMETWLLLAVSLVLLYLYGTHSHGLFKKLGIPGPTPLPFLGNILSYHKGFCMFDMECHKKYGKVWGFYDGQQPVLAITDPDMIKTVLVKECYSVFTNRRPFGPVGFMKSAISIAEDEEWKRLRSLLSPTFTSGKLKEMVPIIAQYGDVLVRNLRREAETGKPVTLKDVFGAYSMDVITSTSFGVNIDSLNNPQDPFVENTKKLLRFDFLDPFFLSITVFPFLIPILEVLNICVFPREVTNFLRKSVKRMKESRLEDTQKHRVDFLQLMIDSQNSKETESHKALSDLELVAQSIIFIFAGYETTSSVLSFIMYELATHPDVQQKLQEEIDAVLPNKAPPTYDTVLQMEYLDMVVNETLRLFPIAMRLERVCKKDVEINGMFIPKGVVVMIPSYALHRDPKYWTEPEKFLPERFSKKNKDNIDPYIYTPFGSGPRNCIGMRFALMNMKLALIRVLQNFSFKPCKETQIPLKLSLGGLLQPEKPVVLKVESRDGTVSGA
Chain of Cytochrome P450 2C19 (Homo sapiens) (P33261 whole entry, looked up): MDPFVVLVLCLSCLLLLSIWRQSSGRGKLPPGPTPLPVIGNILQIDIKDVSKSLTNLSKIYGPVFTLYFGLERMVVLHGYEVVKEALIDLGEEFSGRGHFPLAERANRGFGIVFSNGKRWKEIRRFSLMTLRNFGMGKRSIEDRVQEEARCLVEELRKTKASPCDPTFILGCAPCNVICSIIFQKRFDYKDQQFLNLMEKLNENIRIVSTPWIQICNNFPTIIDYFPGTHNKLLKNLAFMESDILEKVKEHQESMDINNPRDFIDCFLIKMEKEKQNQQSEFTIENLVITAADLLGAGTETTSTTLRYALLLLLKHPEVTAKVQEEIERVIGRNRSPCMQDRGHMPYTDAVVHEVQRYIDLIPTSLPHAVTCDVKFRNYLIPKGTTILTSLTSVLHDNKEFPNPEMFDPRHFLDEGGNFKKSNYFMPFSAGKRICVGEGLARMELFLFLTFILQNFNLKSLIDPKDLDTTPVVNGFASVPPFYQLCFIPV
Chain of Cytochrome P450 2D6 (Homo sapiens) (P10635 whole entry, looked up): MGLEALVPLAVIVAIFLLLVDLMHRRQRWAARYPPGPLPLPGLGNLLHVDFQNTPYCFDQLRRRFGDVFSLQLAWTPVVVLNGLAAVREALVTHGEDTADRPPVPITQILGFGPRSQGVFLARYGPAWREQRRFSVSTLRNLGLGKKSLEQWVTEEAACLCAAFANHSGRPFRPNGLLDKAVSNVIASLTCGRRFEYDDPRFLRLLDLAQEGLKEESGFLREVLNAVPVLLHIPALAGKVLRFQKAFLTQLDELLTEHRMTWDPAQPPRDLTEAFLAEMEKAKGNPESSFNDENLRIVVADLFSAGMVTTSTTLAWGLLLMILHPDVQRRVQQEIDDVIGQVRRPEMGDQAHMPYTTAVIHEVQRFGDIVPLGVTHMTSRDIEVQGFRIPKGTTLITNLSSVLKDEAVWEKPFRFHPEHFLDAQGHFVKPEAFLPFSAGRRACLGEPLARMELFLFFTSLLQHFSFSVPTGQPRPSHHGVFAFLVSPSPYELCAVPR
Chain of Cytochrome P450 2C9 (Homo sapiens) (P11712 whole entry, looked up): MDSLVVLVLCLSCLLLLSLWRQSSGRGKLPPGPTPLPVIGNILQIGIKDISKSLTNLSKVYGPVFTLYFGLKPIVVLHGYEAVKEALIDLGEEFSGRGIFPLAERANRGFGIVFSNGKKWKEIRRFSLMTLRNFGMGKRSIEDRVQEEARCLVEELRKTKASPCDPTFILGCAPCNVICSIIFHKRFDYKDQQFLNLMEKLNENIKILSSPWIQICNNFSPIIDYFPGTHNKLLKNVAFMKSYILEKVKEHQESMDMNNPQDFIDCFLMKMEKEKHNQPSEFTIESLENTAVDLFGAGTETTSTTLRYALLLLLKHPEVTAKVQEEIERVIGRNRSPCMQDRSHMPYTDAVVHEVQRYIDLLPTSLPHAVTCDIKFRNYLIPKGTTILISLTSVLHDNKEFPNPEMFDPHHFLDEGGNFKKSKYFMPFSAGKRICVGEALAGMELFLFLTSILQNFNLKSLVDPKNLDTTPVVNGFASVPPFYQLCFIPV
Chain of Cytochrome P450 1A2 (Homo sapiens) (P05177 whole entry, looked up): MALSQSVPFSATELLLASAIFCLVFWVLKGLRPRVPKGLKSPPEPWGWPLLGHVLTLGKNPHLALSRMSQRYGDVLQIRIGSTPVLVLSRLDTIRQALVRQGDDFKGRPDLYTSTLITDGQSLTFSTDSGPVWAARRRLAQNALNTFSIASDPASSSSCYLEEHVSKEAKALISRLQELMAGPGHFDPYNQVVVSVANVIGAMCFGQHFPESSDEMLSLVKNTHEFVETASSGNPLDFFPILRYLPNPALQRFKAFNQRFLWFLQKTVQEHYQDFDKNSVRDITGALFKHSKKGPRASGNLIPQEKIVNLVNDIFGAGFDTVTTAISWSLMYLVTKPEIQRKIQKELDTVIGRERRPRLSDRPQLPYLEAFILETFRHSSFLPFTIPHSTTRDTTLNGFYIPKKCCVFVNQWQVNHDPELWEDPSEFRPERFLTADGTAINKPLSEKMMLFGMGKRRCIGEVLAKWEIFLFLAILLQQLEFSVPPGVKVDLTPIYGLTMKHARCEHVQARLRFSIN
Chain of DNA dC->dU-editing enzyme APOBEC-3G (Homo sapiens) (Q9HC16 whole entry, looked up): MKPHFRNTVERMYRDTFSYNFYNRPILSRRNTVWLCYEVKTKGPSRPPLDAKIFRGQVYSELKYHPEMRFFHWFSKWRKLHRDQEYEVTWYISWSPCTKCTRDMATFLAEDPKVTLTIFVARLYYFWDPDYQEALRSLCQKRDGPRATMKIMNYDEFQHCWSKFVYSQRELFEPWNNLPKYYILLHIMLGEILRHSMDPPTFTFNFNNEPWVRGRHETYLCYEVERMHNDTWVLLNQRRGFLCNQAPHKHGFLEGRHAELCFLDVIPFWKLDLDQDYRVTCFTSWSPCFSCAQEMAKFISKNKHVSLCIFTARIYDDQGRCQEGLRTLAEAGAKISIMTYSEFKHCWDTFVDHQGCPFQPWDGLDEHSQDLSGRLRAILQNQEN

O=c1ccc2cc3ccoc3cc2o1
active: [1] 31.6 nM | [5] 7.94 µM | [6] 31.6 µM | [8] 2 µM | [9] 3.98 µM
inactive: [2] > 46 µM | [3] > 46 µM | [4] | [7] | [10] | [11]
